40 molecules from PubChem BioAssay (NCATS) can be followed below.

The structures appear in SMILES notation. Inconclusive results are not listed. Unmarked numbers belong to inactive results. Activity calls are given as the source filed them. The call rests on the fitted dose curve; in most records, active means well fitted inhibition curve with a large enough effect; inconclusive means small, poorly fitted or top-dose-only effect; inactive means flat fitted curve, though single readings scatter.
On the % scale 0 is the no-effect control and ±100 the full control effect.

Calcium and integrin-binding protein 1 (Homo sapiens), sequence (Q99828 whole entry, looked up): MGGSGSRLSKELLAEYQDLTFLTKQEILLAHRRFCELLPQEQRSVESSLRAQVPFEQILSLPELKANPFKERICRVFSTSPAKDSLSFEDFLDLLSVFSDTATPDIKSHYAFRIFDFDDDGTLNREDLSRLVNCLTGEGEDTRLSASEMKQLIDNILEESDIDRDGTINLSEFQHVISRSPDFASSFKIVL

This assay deals with Calcium and integrin-binding protein 1 (Homo sapiens) (UniProt Q99828). In words: Primary qHTS for Identification of Calcium Integrin Binding Protein 1 (CIB1) Competitor (AID 1508620).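 Further: GST tagged CIB1 binding a fluorescein labelled alphaIIb integrin peptide tracer; top concentration of the series differs between compounds.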 The settings on record: CIB1-GST / FITC-alphaIIb peptide fluorescence polarization; series mostly up to 114 µM; activity change, negative = inhibition: at the top concentration. A digest of the protocol:
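Fluorescence polarization competition: CIB1-GST (1 uM final) preincubated with compound 15 min at room temperature, then FITC-labeled alphaIIb peptide (100 nM final) added for another 15 min. Polarization read at Ex 480/Em 540.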
As to `Cc1ccc(OCCn2c(CCNC(=O)c3cccc4ccccc34)nc3ccccc32)cc1`, the “activity change, negative = inhibition” value was 39%.
`Cc1cc(NC(=O)Nc2nnc(-c3ccncc3)s2)ccc1Br`: the “activity change, negative = inhibition” value is -1.1%.
The same measure, in the same setting: the figure for `Cc1cccc(C)c1OCc1cccc(C2Nc3ccccc3C(=O)N2Cc2ccco2)c1` (stereo not given) is -0.231%; for `C=Cc1cc(F)c(S(=O)(=O)N2CCN(S(=O)(=O)c3ccc4c(c3)OCCO4)CC2)cc1F` it is 7.85%.
For the molecule `Cn1c(SCC(=O)c2cc3ccccc3o2)nnc1-c1ccccc1`, the “activity change, negative = inhibition” value was 1.04%.
On to `O=C1c2ccccc2C(=O)N1c1cnc2ccccc2c1`, for which the “activity change, negative = inhibition” value is 3.71%.
Turning to `COc1ccc(C2Nc3ccccc3C(=O)N2CCCN(C)C)cc1COc1ccc(NC(C)=O)cc1` (stereo not given), the “activity change, negative = inhibition” value is -0.487%.
Consider `Cc1nc(SCC(=O)c2ccc(F)cc2)n[nH]1`, for which the “activity change, negative = inhibition” value is -0.986%.
As for `Cc1sc(NC(=O)Cc2ccc3c(c2)OCO3)nc1-c1ccc2c(c1)CCN2`, the “activity change, negative = inhibition” value was 4.34%.
For the molecule `COc1ccc(C2N=C(Nc3nc4ccccc4o3)NC3=C2C(=O)CCC3)cc1` (stereo not given), the “activity change, negative = inhibition” value is -10.4%.
In the case of `Cc1cccc(S(=O)(=O)N2CCN(S(=O)(=O)c3ccc4c(c3)OCCO4)CC2)c1`, the “activity change, negative = inhibition” value was -7.77%.
Still for that read-out and setting: the figure for `Cc1cnc(-c2ccccc2C(C)C)nc1NCC1CCN(C2COC2)CC1` is 1.25%; for `CCCCN1C(=O)c2ccccc2NC1c1ccc(OC)c(COc2c(C)cc(NC(C)=O)cc2C)c1` (stereo not given) it is 1.72%; for `CC(=O)c1ccc(-c2ccc3ncnc(NCc4ccc(C)o4)c3c2)o1` it is -7.5%.
On the same count and under the same terms, the figure for `O=C(NC1CCCc2c1cnn2CCO)c1ccccn1` (stereo not given) is 1.06%; for `CC(=O)N1CCN(c2ccc(NCc3ccco3)cc2)CC1` it is -12%.
Take `CC(=O)Nc1ccc(OC2=NS(=O)(=O)c3ccccc32)cc1`: the “activity change, negative = inhibition” value is 6.15%.
As for `c1cncc(-c2ccc(CNc3nc(C4CCCC4)nc4ccccc34)cc2)c1`, the “activity change, negative = inhibition” value is 6.46%.
In the case of `O=c1cc(CN2CCCN(c3ccc(C(F)(F)F)cn3)CC2)nc2ccccn12`, the “activity change, negative = inhibition” value is 2.16%.
On the same count and under the same terms, to `CCC(=O)Nc1ccc(OCc2cc(C3Nc4ccccc4C(=O)N3Cc3ccccc3)ccc2OC)cc1` (stereo not given) belongs 8.79%; to `Cc1cc2c(s1)c1cnn(Cc3c(F)ccc(C)c3F)c(=O)c1n2C`, 0.24%.
`Cc1cnccc1-c1nc(Nc2ccc(F)c(F)c2)c2ccccc2n1`: the “activity change, negative = inhibition” value was 8.68%.
As to `O=C(Nc1cccc(Cc2ccccc2)c1)c1ccc(-c2cccc([N+](=O)[O-])c2)o1`, the “activity change, negative = inhibition” value is 3.13%.
`CCCC1CCN(C(=O)CC(c2ccc3c(c2)OCO3)c2c(O)cc(OC)cc2OC)C1` (stereo not given): the “activity change, negative = inhibition” value was 2.16% [at 228 µM].
On the same count and under the same terms, the figure for `FC(F)(F)c1ccccc1-c1nc(NCc2ccc(C3CCCCC3)cc2)c2ccccc2n1` is 5.01%.
With `Fc1cc(Nc2nc(-c3ccncc3)nc3ccccc23)ccc1N1CCCCC1`, the “activity change, negative = inhibition” value is 0.303%.
In the case of `CCOc1ccc(NC(=O)Nc2ccc(-c3nc4ccccc4[nH]3)cc2)cc1`, the “activity change, negative = inhibition” value is -3.49%.
Consider `O=C(OCC#CCSc1nnc(-c2cccc3ccccc23)o1)c1ccc(Cl)cc1`, for which the “activity change, negative = inhibition” value is 0.96%.
Still for that read-out and setting: to `O=C(Nc1ccc(O)c2ncccc12)c1ccccc1F` belongs -19.4%.
Turning to `Cc1cc(C)nc(NC(=S)N2CCN(c3ccc(C(F)(F)F)cn3)CC2)c1`, the Potency result was “inactive”.
For `O=C(Nc1ccc2ccccc2c1)Nc1nnc(-c2cccnc2)s1`, the “activity change, negative = inhibition” value was 1.17%.
On to `FC(F)(F)c1cccc(N2CCN(C(=S)Nc3nccc4ccccc34)CC2)c1`, for which the “activity change, negative = inhibition” value is 1.49%.
With `CCCCC(O)C(=O)Nc1cc(C(F)(F)F)ccc1Cl` (stereo not given), the “activity change, negative = inhibition” value is -1.69%.
As to `N#Cc1nc(Nc2cccc3ccccc23)nc(NC2CCCC2)n1`, the “activity change, negative = inhibition” value is 6.46%.
Still for that read-out and setting: to `COc1ccc(NC(=O)C(OC(=O)CNC(=O)c2ccccc2)c2ccccc2)cc1F` (stereo not given) belongs 2.77%; to `O=C(Nc1ccc(-c2nc3ccccc3[nH]2)cc1)c1ccncc1`, 2.59%; to `CNc1nnc(-c2cccc3ccccc23)s1`, -3.78%.
Turning to `CC(=O)c1ccc(N2CCN(S(=O)(=O)c3ccc4c(c3)C(=O)OC4)CC2)cc1`, the “activity change, negative = inhibition” value is 5.49%.
In the case of `CCOC(=O)c1nn(-c2ccccc2)c(=O)c2c(N)sc(C)c12`, the “activity change, negative = inhibition” value is -9.43%.
In the case of `O=S(=O)(Nc1ccc2ccccc2c1)c1ccc(NCc2cccc(Cl)c2O)cc1`, the “activity change, negative = inhibition” value was -14.3%.
